22 compounds from PubChem BioAssay (NCATS) can be followed below.

Results filed as inconclusive are left out. Active and inactive are the calls of the source. Unless noted, the call rests on the fitted dose curve; in most records, active means well fitted curve in the direction sought with a large enough effect; inconclusive means small, poorly fitted or top-dose-only effect, or another doubt; inactive means no such curve, though single readings can be large; an effect the other way counts as inactive or inconclusive.

Assay [1] can be described thus: qHTS assay for small molecule antagonists of peroxisome proliferator-activated receptor delta signaling (AID 588535; active means well fitted inhibition curve with a large enough effect in the signal ratio, with a control signal flat, not every such curve was filed as active; the % refers to the signal ratio;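 on max response: cells co-treated with a PPAR-delta agonist as stimulator during compound exposure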). The following applies: HEK293T PPARd-UAS-bla, beta-lactamase FRET ratio, 18 h; 460 nm channel. In short, it runs like this: (§1)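 Reporter: UAS-bla under PPAR-delta response element, HEK293T host. Medium: 2% charcoal/dextran FBS. Dosing: titration, 18 hrs, 37 C. Detection: CCF4, 2 hrs RT, 405 ex/460 and 530 em.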
A general note: qHTS replaces the single test concentration by a dilution series.

The target in assay [2] is Peroxisome proliferator-activated receptor delta (Homo sapiens) (UniProt Q03181). The description is as above. In short, it runs like this:
as §1

The target of assay [3] is Peroxisome proliferator-activated receptor gamma (Homo sapiens) (UniProt P37231). The experiment in a line: qHTS assay for small molecule agonists of peroxisome proliferator-activated receptor gamma signaling (AID 588536; active means well fitted curve in the direction sought with a large enough effect in the signal ratio, with a control signal flat, not every such curve was filed as active; the % refers to the signal ratio;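 further: 0% = DMSO basal wells and 100% = rosiglitazone at 2 µM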). In outline:
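PPAR-gamma-UAS-bla HEK293 cells in medium with 1% charcoal/dextran-treated FBS were exposed to compounds for 16 h at 37 C. Beta-lactamase activity was read with CCF4 substrate (405 nm excitation, 460/530 nm emission).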

Assay [4] deals with Vitamin D3 receptor (Homo sapiens) (UniProt P11473). Briefly: qHTS assay for small molecule antagonists of vitamin D receptor signaling (AID 588541; calls by dose curve;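 further: receptor activated by calcitriol during compound treatment; on the % scale 0 is the no-effect control and ±100 the full control effect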). In short, it runs like this:
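VDR-UAS-bla HEK293T cells (2000/well, 2% charcoal-stripped FBS) were treated with titrated compounds plus 1-alpha,25-dihydroxyvitamin D3 (50 nM or 3 nM final) for 16 h at 37 C. CCF4 beta-lactamase fluorescence was read; Hill fits gave IC50.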

Assay [5] has the same target. Briefly: qHTS assay for small molecule agonists of vitamin D receptor signaling (AID 588543; calls by dose curve;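 further: 0% = DMSO basal and 100% = reference agonist control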). In outline:
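VDR-UAS-bla HEK293T cells, 2000/well, 2% charcoal-stripped FBS; compound titration 16 h at 37 C; CCF4 beta-lactamase ratio read. Normalized to 50 nM 1-alpha,25-dihydroxyvitamin D3 (100%) and DMSO; Hill fit gives EC50, efficacy.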

The target in assay [6] is Thyroid hormone receptor beta (Homo sapiens) (UniProt P10828). The experiment in a line: qHTS assay for small molecule agonists of thyroid hormone receptor beta signaling (AID 588545; calls by dose curve). In outline:
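Agonist-mode beta-lactamase reporter assay, HEK 293 cells, 2% charcoal/dextran FBS; cells plated 4 hrs, compound 18 hrs at 37 C, CCF4 2 hrs RT. Normalized to 10 nM T3 (100%) and DMSO (0%); Hill fit gives EC50, efficacy.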

A short description of assay [7]: qHTS assay for small molecule agonists of the antioxidant response element (ARE) signaling pathway (AID 651741; active means well fitted activation curve with a large enough effect in the signal ratio; the % refers to the signal ratio; further: % of control where 0% means no effect). In short, it runs like this: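 Compounds in DMSO are pinned onto HepG2 ARE-bla cells (2,000/well) that were preincubated 5 h; plates stay 16 h at 37 C, then beta-lactamase activity is detected with LiveBLAzer B/G substrate by fluorescence.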
The nature of assay [8]: qHTS assay for small molecule activators of the p53 signaling pathway (AID 651743; active means well fitted activation curve with a large enough effect in the signal ratio, not every such curve was filed as active; the % refers to the signal ratio; further: % of control where 0% means no effect). The following applies: HCT-116 p53RE-bla, beta-lactamase FRET ratio, 16 h; activation: stronger effect = higher value. In outline: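 Cell-based beta-lactamase reporter (p53 response elements, HCT-116 background). After a 5-hour preincubation, cells received compound for 16 hours at 37 C; substrate development ran 2 hours at room temperature.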

For assay [9], the target named is Peroxisome proliferator-activated receptor alpha (Homo sapiens) (UniProt Q07869). The experiment in a line: qHTS assay for small molecule agonists of the peroxisome proliferator-activated receptor alpha (PPARalpha) signaling pathway (AID 651778). Further: % of control where 0% means no effect. The settings on record: PathHunter PPARalpha complementation, chemiluminescence, 6 h; max response: stronger effect = higher value. In short, it runs like this: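 Cells plated at 2,000/well and held overnight at 37 C, 5% CO2, then compound added by pin tool for 6 hr; after PathHunter detection reagent and 60 min at room temperature, chemiluminescence from enzyme complementation was read.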
Chain of Peroxisome proliferator-activated receptor alpha (Homo sapiens) (Q07869 whole entry, looked up): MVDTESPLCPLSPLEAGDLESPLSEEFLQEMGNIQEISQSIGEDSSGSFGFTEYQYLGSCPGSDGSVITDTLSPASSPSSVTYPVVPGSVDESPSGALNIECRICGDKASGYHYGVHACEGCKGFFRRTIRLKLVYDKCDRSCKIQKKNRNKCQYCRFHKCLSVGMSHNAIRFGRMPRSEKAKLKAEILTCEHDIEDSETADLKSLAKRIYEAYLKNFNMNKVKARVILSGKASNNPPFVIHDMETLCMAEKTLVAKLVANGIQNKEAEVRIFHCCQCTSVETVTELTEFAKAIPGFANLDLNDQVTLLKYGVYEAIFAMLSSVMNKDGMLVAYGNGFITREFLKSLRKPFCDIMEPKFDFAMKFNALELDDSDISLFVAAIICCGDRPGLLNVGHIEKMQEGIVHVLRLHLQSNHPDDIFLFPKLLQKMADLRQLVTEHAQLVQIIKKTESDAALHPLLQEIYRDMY

A short description of assay [10]: qHTS assay for small molecule agonists of the antioxidant response element (ARE) signaling pathway measured by Nrf2-dependant transcriptional activity (AID 720636; active means well fitted curve in the direction sought with a large enough effect in the repeat runs; an effect the other way counts as inactive or inconclusive;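 further: HepG2 cells with an ARE-driven luciferase reporter; % of control where 0% means no effect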). In outline: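 ONE-Glo luminescence, read 30 min after reagent addition at room temperature, reflected ARE reporter activity in HepG2 cells that had been incubated with compound for 16 hr at 37 C in 1% dialyzed FBS.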

Assay [11] can be described thus: qHTS assay for small molecule agonists of the antioxidant response element (ARE) signaling pathway measured by Nrf2-dependant transcriptional activity - cell viability counter screen (AID 720653; active means well fitted curve in the direction sought with a large enough effect in the repeat runs; an effect the other way counts as inactive or inconclusive; further: on the % scale 0 is the no-effect control and ±100 the full control effect). The following applies: ARE-bla HepG2 viability, CellTiter-Glo ATP luminescence, 16 h; max response: stronger effect = lower value. In short, it runs like this:
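ARE-bla HepG2 cells (2,000/well) rested 5 hrs at 37C/5% CO2, then exposed to compounds in DMSO for 16 hrs. Viability was read in the same wells as intracellular ATP by luminescence, 30 min at room temperature after reagent addition.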

A short description of assay [12]: qHTS assay for cell viability of the p53RE-bla HCT-116 cell line (AID 743292). Further: on the % scale 0 is the no-effect control and ±100 the full control effect; nearly all actives have a fitted effect of over 55% in size. In short, it runs like this:
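After plating at 4,000 cells per well and a 5 h rest at 37 C, HCT-116 cells carrying p53RE-bla received test chemicals in DMSO. Sixteen hours later at 37 C, CellTiter-Glo was added and luminescence recorded following 30 min at room temperature.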

Assay [13] addresses Nuclear receptor subfamily 1 group I member 2 (Rattus norvegicus) (UniProt Q9R1A7). The experiment in a line: qHTS assay for small molecule activators of the rat pregnane X receptor (rPXR) signaling pathway (AID 651751; call rule not given here; further: 0% is about no effect). The settings on record: rPXR reporter cells, luciferase (One-Glo), 24 h.
A short description of assay [14]: qHTS assay for small molecule activators of the human pregnane X receptor (PXR) signaling pathway (AID 720659; call rule not given here; further: 0% is about no effect).
Assay [15] in a line: qHTS drug screen for cell cycle checkpoint inhibitors in PARPi-resistant BRCA-mutant ovarian cancer cell lines. (AID 1963452; calls by dose curve). The settings on record: PEO1/OlaR viability, CellTiter-Glo luminescence, 96 h, stronger effect = lower value. In short, it runs like this: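 PEO1, PEO4 and PEO1/OlaR ovarian cancer cells, 600 per well, exposed 96 h at 37C to a dilution series. Viability read by CellTiter-Glo luminescence, normalized to DMSO and empty wells; activity summarized as Z-AUC.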

Assay [16] in a line: qHTS profiling for inhibitors of Plasmodium falciparum proliferation (AID 504749). Further: nearly all actives have a fitted effect of over 60% in size. Further: potency means the concentration at half of the fitted maximal effect.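 On activity, negative = inhibition: 0% = DMSO vehicle and full inhibition = artemisinin control.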 The following applies: P. falciparum in erythrocytes, SYBR Green DNA, 72 h, at 28.7 µM (top of the series). In outline: (§2)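 Parasite proliferation within erythrocytes, 72 h exposure. Endpoint: SYBR Green I fluorescence after overnight lysis at room temperature. Controls: 0.29 uM artemisinin, DMSO.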

For a further assay, the system named is GB4. The assay is described as above. The settings on record: P. falciparum in erythrocytes, SYBR Green DNA, 72 h; series mostly up to 28.7 µM. In short, it runs like this:
as §2

The target in assay [17] is Cytochrome P450 2C9 (Homo sapiens) (UniProt P11712). Briefly: qHTS Assay for Inhibitors and Substrates of Cytochrome P450 2C9 (AID 883). Further: nearly all actives have a fitted effect of over 60% in size. Further: potency means the concentration at half of the fitted maximal effect. In outline: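 Human CYP2C9 (10nM) hydroxylated Luciferin-H (100uM, at its KM) to luciferin in 25mM KPO4. Compound was preincubated 10 min at 37C, then NADPH regeneration started a 60 min reaction at 37C. Luminescence was read after detection reagent, normalized to 57uM sulphaphenazole.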
Chain of Cytochrome P450 2C9 (Homo sapiens) (P11712 whole entry, looked up): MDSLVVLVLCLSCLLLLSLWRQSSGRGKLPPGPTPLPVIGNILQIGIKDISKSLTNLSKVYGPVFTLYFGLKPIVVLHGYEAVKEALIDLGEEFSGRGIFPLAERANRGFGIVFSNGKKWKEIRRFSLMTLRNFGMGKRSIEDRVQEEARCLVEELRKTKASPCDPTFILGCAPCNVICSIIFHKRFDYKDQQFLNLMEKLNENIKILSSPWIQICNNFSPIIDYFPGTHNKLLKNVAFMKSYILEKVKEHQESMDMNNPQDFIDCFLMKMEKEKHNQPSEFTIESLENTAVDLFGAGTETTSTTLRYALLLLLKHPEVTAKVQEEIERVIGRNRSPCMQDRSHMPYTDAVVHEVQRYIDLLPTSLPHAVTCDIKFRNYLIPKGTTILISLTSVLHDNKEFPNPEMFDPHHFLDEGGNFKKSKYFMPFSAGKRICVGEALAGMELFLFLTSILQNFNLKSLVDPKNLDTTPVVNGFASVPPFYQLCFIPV

Assay [18] concerns the target Cytochrome P450 2D6 (Homo sapiens) (UniProt P10635). Briefly: qHTS Assay for Inhibitors and Substrates of Cytochrome P450 2D6 (AID 891). Further: potency means the concentration at half of the fitted maximal effect; nearly all actives have a fitted effect of over 60% in size. In short, it runs like this: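 Human CYP2D6 (5 nM) with 30 uM Luciferin-ME EGE (at Km) in 100 mM KPO4, compound preincubated 10 min, then NADPH regeneration system for 60 min at room temperature. Luciferin read by luminescence; normalized to 1.43 uM quinidine.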

Chain of Vitamin D3 receptor (Homo sapiens) (P11473 whole entry, looked up): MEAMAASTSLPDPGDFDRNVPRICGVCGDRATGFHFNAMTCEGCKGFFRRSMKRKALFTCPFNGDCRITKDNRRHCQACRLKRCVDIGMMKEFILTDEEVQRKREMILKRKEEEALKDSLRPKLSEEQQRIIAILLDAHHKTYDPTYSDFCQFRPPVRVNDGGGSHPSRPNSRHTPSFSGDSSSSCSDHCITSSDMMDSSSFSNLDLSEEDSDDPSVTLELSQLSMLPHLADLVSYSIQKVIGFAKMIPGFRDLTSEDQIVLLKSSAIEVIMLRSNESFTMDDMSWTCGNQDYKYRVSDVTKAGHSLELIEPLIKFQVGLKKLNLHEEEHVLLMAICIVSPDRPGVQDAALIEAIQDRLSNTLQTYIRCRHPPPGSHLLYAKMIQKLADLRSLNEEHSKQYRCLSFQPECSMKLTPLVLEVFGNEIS
Chain of Cytochrome P450 2D6 (Homo sapiens) (P10635 whole entry, looked up): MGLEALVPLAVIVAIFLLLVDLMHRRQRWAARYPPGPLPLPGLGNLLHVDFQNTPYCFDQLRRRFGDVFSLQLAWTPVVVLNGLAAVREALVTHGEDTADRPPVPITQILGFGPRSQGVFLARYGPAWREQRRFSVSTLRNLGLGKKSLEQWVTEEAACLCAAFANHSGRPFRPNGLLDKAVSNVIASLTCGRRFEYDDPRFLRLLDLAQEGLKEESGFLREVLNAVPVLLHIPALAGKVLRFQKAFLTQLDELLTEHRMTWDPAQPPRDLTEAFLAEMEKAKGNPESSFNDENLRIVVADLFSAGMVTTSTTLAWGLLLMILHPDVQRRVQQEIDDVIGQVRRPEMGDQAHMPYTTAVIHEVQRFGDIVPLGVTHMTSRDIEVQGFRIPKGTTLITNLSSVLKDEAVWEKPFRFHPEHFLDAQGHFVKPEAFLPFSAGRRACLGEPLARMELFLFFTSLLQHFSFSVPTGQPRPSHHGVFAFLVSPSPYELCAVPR
Chain of Peroxisome proliferator-activated receptor gamma (Homo sapiens) (P37231 whole entry, looked up): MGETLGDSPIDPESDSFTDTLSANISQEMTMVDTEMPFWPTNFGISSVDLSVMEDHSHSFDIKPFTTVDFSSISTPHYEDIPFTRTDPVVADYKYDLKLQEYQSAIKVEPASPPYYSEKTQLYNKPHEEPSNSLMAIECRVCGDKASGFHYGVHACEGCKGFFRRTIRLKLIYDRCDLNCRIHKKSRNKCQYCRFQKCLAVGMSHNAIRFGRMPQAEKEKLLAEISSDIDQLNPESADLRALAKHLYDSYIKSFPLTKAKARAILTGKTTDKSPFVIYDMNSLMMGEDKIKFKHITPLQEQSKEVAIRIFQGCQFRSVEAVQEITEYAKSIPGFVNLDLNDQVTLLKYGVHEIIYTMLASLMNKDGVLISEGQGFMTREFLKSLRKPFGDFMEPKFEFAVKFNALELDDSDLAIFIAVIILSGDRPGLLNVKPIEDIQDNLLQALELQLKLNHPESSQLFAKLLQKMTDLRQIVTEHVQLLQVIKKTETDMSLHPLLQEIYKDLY
Chain of Thyroid hormone receptor beta (Homo sapiens) (P10828 whole entry, looked up): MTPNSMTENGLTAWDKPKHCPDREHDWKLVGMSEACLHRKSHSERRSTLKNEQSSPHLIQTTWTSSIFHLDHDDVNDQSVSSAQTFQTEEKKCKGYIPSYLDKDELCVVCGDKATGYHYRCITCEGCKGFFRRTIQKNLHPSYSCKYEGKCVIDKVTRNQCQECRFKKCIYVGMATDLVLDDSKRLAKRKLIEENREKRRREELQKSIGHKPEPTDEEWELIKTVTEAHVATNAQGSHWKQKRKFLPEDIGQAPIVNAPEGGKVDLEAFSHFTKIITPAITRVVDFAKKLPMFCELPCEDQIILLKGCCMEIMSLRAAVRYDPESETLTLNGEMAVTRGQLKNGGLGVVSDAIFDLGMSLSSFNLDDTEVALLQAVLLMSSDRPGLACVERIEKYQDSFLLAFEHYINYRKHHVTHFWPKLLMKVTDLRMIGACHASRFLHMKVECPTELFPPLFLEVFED
Chain of Peroxisome proliferator-activated receptor delta (Homo sapiens) (Q03181 whole entry, looked up): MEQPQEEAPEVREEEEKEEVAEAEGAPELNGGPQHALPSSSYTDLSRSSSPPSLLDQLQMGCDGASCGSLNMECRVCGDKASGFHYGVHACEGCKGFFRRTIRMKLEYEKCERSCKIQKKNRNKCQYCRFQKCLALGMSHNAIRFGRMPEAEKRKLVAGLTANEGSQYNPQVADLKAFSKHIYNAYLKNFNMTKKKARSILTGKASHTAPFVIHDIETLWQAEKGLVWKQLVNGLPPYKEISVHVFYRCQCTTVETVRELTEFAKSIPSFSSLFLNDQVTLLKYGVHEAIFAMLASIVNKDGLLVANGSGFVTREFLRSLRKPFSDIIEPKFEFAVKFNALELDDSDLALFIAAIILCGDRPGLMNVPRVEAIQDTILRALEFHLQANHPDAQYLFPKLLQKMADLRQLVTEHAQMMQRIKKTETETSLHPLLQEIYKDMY
Chain of Nuclear receptor subfamily 1 group I member 2 (Rattus norvegicus) (Q9R1A7 whole entry, looked up): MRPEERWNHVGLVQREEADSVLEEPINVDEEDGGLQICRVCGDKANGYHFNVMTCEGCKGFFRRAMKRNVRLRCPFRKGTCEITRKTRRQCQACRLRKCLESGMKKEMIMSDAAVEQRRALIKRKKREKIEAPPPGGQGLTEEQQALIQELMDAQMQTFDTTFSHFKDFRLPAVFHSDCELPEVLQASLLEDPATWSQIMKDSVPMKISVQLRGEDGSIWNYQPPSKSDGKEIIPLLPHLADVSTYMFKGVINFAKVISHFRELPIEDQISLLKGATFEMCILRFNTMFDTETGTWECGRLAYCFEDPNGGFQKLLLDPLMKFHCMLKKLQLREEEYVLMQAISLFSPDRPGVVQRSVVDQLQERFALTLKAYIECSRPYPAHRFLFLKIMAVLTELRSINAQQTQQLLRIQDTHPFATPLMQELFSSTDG

Consider `O=C(/C=C/c1ccc(O)c(O)c1)O[C@@H](C(=O)O)[C@@H](OC(=O)/C=C/c1ccc(O)c(O)c1)C(=O)O`, for which the max response in [1] was 24.1%; in assay [9] it was -4.13% (inactive); in [11] it was 27.4% (inactive); in assay [13] it was -5.44% (inactive). Besides, the Potency entry in assay [2], in assay [7], in [10] and in assay [12] was “inactive” each time. In addition, the result in assay [3], in [4], in [5], in assay [6] and in assay [14] was inactive. In addition, in assay [8], the activation was 0.853% (inactive).
Regarding `O=C(O)CCCCCCCCC(=O)O`, the max response was 1.66% in assay [1], -0.446% (inactive) in [9], -1.89% (inactive) in [11] and -1.81% (inactive) in [13]. For the same compound, the Potency entry in [2], in assay [7], in assay [10] and in [12] was “inactive” throughout. For the same compound, the compound was classed as inactive in [3], in assay [4], in [5], in [6] and in assay [14]. Also, the activation in assay [8] is 0.877% (inactive).
As for `CC[C@@]1([C@@H]2O[C@@H]([C@H]3O[C@@](O)(CO)[C@H](C)C[C@@H]3C)C[C@@H]2C)CC[C@H]([C@]2(C)CCC3(C[C@H](O)[C@@H](C)[C@@H]([C@@H](C)[C@@H](OC)[C@H](C)C(=O)O)O3)O2)O1` (stereo not given in full), the values for the Z-AUC in assay [15], in assay [15] (measured here: PEO1 parental Z-AUC) and in assay [15] (measured here: PEO4 Z-AUC) were -0.884 (inactive), -0.753 and -1.58, respectively.
In the case of `C[Si](C)(C)O[Si](C)(C)O[Si](C)(C)C`, the max response in [1] is 25.8%; in assay [9] it was 0.325% (inactive); in [11], 4.82% (inactive); in [13], 0.588% (inactive). Moreover, the Potency result in assay [2], in assay [10] and in assay [12] was “inactive” each time. Besides, the compound was classed as inactive in [3], in assay [4], in [5], in [6] and in [14]. In addition, in [8], the activation was -8.05% (inactive).
For the compound `O=C(O)c1cc(O)c2c(c1)[C@H]([C@H]1c3cc(C(=O)O)cc(O)c3C(=O)c3c(O[C@@H]4OC(CO)C(O)C(O)C4O)cccc31)c1cccc(O[C@@H]3OC(CO)C(O)C(O)C3O)c1C2=O` (stereo not given in full), the activity, negative = inhibition is -10% (inactive) in [16] (parasite line A) and -4.26% (inactive) in [16] (parasite line B). The Potency in the assay with GB4 was 15.1 µM (active).
As to `O=c1ccc2cc3ccoc3cc2o1`, the Potency in assay [17] was 7.94 µM (active); in [18] it was 2 µM (active).
`COc1ccc2[nH]cc(CCNc3ncnc4ccc(-c5ccoc5)cc34)c2c1`: the Potency in assay [18] is 5.01 µM (active).
Still for that read-out and setting: then `COc1ccccc1CNc1ncncc1-c1ccc2c(c1)OCO2`, with 2.51 µM (active).
In the case of `COc1cccc(Cn2c(=O)cnc3cnc(Nc4cccc(OC)c4)nc32)c1`, the Potency in assay [17] was 2 µM (active).
Consider `COc1ccccc1CNc1ncncc1-c1ccccc1C(F)(F)F`, for which, in assay [18], the Potency is 2 µM (active).
For the compound `CN(C)c1ncc2nc(CCc3ccccc3)c(=O)n(CCC#N)c2n1`, the Potency in assay [18] was 2.51 µM (active).
Same read-out and setting: in the case of `COc1cccc(-c2cncnc2NCCc2c[nH]c3ccc(OC)cc23)c1` it was 2.51 µM (active).
For `COCCn1c(=O)c(-c2cccs2)nc2cnc(Oc3ccccc3)nc21`, the Potency in assay [17] is 3.98 µM (active).
As for `COc1ccc(-c2nc3cnc(Oc4cccc(Cl)c4)nc3n(C[C@H]3CCCO3)c2=O)cc1`, the Potency in assay [17] was 5.01 µM (active).
With `Cc1cccc(CNc2ncncc2-c2ccccc2C)c1`, in [18], the Potency is 3.98 µM (active).
Turning to `COc1cccc(-c2nc(NC3CC3)c3ccccc3n2)c1`, the Potency in assay [18] was 7.94 µM (active).
Same read-out and setting: in the case of `CN(Cc1ccco1)c1nc(-c2ccccc2C(F)(F)F)nc2ccccc12` it was 7.94 µM (active).
Still for that read-out and setting: in the case of `N#Cc1cccc(-c2nc(NCCN3CCOCC3)c3ccccc3n2)c1` it was 7.94 µM (active).
As to `COCCn1c(=O)c(-c2ccccc2)nc2cnc(Oc3cccc(Cl)c3)nc21`, the Potency in [17] was 0.501 µM (active).
The same measure, in the same setting: then `CN1CCN(c2ncc3nc(-c4cn(C)c5ccccc45)c(=O)n(C[C@H]4CCCO4)c3n2)CC1`, with “inactive”.
The same measure, in the same setting: in the case of `Cn1cc(-c2nc3cnc(N4CCNCC4)nc3n(C3CC3)c2=O)c2ccccc21` it was 3.98 µM (active).
Consider `Cc1nc2cnc(N3CCN(C)CC3)nc2n(CCc2ccccc2)c1=O`, for which the Potency in assay [18] was 2.51 µM (active).
